D3 antag – antagonists of human D3 dopamine receptor; max response, negative = inhibition, %; D3R cells, DiscoveRx beta-arrestin luminescence, antagonist mode; hits give low values; 360,000 compounds, 2.5% hits; in the data active = max response below about -50%; inconclusive = no clear call, values can overlap the other calls
Target sequence (P35462 whole entry, looked up): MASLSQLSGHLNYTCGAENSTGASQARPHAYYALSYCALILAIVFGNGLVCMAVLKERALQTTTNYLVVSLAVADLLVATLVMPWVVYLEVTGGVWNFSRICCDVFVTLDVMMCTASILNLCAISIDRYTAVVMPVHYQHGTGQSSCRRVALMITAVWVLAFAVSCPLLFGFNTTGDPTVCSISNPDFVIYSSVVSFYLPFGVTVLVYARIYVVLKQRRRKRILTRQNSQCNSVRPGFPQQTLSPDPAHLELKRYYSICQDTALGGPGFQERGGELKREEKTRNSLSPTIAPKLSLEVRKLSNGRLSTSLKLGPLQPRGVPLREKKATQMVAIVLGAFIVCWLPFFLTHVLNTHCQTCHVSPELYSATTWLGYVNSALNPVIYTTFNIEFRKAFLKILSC
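Cells plated overnight at 1500 cells/well, then exposed to library compounds with dopamine controls for 90 minutes at 37 degrees C. DiscoveRx reagent added for 30–60 minutes at room temperature; luminescence read, quantitative HTS format.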
D3 ag – agonists of human D3 dopamine receptor. P35462. D3R DiscoveRx beta-arrestin cells, luminescence, 90 min. max activation, %. 410,000 compounds, 0.58% hits; in the data active = max activation above about 30%
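Agonist mode: compounds and dopamine controls were applied to plated cells for 90 min at 37 degrees C after an overnight attachment at 1500 cells/well. Luminescent read-out followed 30 - 60 minutes at room temperature with DiscoveRx detection reagent.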
TRPML1 blocker – inhibitors of human TRPML1 channel | TRPML1-inducible cells, Ca2+ dye fluorescence, FDSS; hits give low values; inhibition of EC80 agonist-evoked calcium signal | activity change, negative = inhibition, % (test concentration not listed) | 390,000 compounds, 0.02% hits; in the data active = activity change below about -50%; inconclusive = between about -30% and that limit;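 also: stimulus is agonist 54-4 at its EC80 concentration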
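Calcium fluorescence in TRPML1-DL cells induced overnight with Tet: a 110 s read after compound pin addition, then a 110 s antagonist read after challenge with 54-4 at 4 uM final (EC80).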
TRPML1 ag – agonists of human TRPML1 channel; Q9GZU1; TRPML1-expressing cells, Ca2+ dye fluorescence, FDSS; activation, % (no concentration beside the values); 410,000 compounds, 0.12% hits; in the data active = activation above about 50%; inconclusive = mostly about 30% to 49%
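Tetracycline-induced TRPML1-DL cells are seeded and incubated overnight before loading with a no-wash Ca2+ dye and quencher. Agonist activity is taken from the 110 s fluorescence read following compound pin-transfer on an FDSS, before EC80 54-4 challenge.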
A number is an active result; 0 = inactive; ? = inconclusive; - = not tested or not shown. This is a sample that favours compounds with a hit; in the whole collection about 2.9% have one here.

SMILES	D3 antag	D3 ag	TRPML1 blocker	TRPML1 ag
Oc1cc2c(cc1CN1CCN(c3ccccc3F)CC1)OCO2	-96	0	0	0
COc1ccccc1N1CCNCC1	0	0	0	0
CCOC(=O)C1(c2ccccc2)CCN(CCC(=O)Nc2ccc(C(=O)OC)cc2)CC1	-50.9	0	0	0
CCc1ccc(OCC(=O)N2CCN(Cc3ccc4c(c3)OCO4)CC2)cc1	?	0	0	0
CC(C)CCNC(=O)CN1C(=O)CN=C(c2ccccc2)c2ccccc21	0	0	0	0
CCOP(=O)(OCC)C(NC(=O)c1ccc(Cl)cc1)=C(Cl)Cl	0	0	0	0
Cc1ccc(CN2CCN(Cc3ccccc3)CC2)cc1	?	0	0	0
CCCCn1c(O)c(C(C)=NCCN2CCCCC2)c(=O)[nH]c1=O	-71.3	0	0	0
ClC1=C(Cl)[C@]2(Cl)[C@@H]3[C@@H]4C[C@@H]([C@H]5O[C@@H]45)[C@@H]3[C@@]1(Cl)C2(Cl)Cl	-	0	-	-
O=[N+]([O-])/N=C1\NCCN1Cc1ccc(Cl)nc1	-	0	-	-
CN1c2ccccc2C(NCCCCCCC(=O)O)c2ccc(Cl)cc2S1(=O)=O (stereo not given)	-	0	-	-
C=CCC1(C(C)CCC)C(=O)N=C(S)NC1=O (stereo not given)	-	0	-	-
CCOC(=O)C1(c2ccccc2)CCN(CCC(C#N)(c2ccccc2)c2ccccc2)CC1	-72.2	0	0	0
C[C@@H]1O[C@@H](O[C@@H]2C=C3CC[C@@H]4[C@H](CC[C@]5(C)[C@@H](c6ccc(=O)oc6)CC[C@]45O)[C@@]3(C)CC2)[C@H](O)[C@H](O)[C@H]1O	-	0	-	-
CC(=O)Nc1ccc(OC(=O)N2CCN(/[N+]([O-])=N/Oc3ccc([N+](=O)[O-])cc3[N+](=O)[O-])CC2)cc1	-	-	0	0
CCOC(=O)c1cc2ccccc2n1C1CCN(Cc2ccccc2)CC1	-115.7	0	-	0
Nc1nc(N)c2nc(CNc3ccc(C(=O)N[C@@H](CCC(=O)O)C(=O)O)cc3)cnc2n1	-	0	-	-
CN1/C(=C\C=C2C(=O)NC(=O)NC2=O)C(C)(C)c2ccccc21	0	0	0	81.4
COc1ccccc1N1CCN(Cc2ccc3c(c2)OCO3)CC1	-87	0	0	0
O=C(c1ccccc1)c1cn(CC(=O)N2CCCc3ccccc32)c2ccccc12	0	0	0	0
O=C(CN1C(=O)CN=C(c2ccccc2)c2ccccc21)NCc1ccco1	-60.7	0	0	0
COc1ccc(C(=O)C2CCCN(CCc3ccccc3)C2)cc1OC (stereo not given)	-68.1	0	0	0
Cc1[nH]c2ccccc2c1C(=O)CN1CC=C(c2ccccc2)CC1	?	0	0	0
COC(=O)C1=C(c2cc3ccccc3o2)C[C@@H]2CC[C@H]1N2C(=O)NCc1ccccc1	-50	0	0	0
COc1cc(CC(C)N)cc2c1OCO2 (stereo not given)	-	0	-	-
SMILES	D3 antag	D3 ag	TRPML1 blocker	TRPML1 ag
CS(=O)(=O)c1ccc(C2=C(CNC(=O)c3ccc([N+](=O)[O-])cc3)[C@H]3CC[C@@H](C2)N3CCOc2ccccc2)cc1	?	0	0	0
COc1ccccc1N1CCN(Cc2cc(C)c(C)cc2O)CC1	-84	0	0	0
NC(=O)C1(N2CCCCC2)CCN(Cc2ccccc2)CC1	-68	0	0	0
O=[N+]([O-])c1cccc(CN2CC=C(c3ccc(F)cc3)CC2)c1	-98.8	0	0	0
Cn1c(O)c(C=NCCCN2CCCC2=O)c(=O)n(C)c1=O	-64.7	0	0	0
CCCCOC(=O)C1=C(N)OC2=C(C(=O)CCC2)[C@]12C(=O)N(C)c1ccccc12	-53.7	0	0	0
C=C1C(=O)OC2CC(C)C3C=CC(=O)C3(C)C(O)C12 (stereo not given)	-75	0	0	0
O=C1CC(c2ccc(F)cc2)c2c(c3ccccc3oc2=O)O1 (stereo not given)	-	0	0	0
ClCCN(CCCl)c1ccc(C=Nc2ccc(/C=C/c3ccncc3)cc2)cc1	-	-	-	0
CCOc1ccc(CN2CCCC(C(=O)c3ccccc3OC)C2)cc1 (stereo not given)	-81.3	0	0	0
CCOC(=O)c1cccc(C2=C(CNC(=O)c3nccs3)[C@H]3CC[C@@H](C2)N3Cc2ccccc2)c1	-57	0	-	-
COc1ccccc1CCNC1CCCCCC1	?	0	0	0
Nc1ccc(N)cc1	-	0	-	-
C[C@]12CC[C@H]3[C@@H](CCC4=CC(=O)CC[C@@H]43)[C@@H]1CC[C@@H]2OC(=O)CCc1ccccc1	-	0	-	-
Cc1cccc(-n2c(C)nc3ccccc3c2=O)c1C	0	0	0	0
CN1CCN(c2ccc(N)cc2Cl)CC1	-60.4	0	0	0
CC(C)CNC(=O)c1c(N)n(Cc2ccc3c(c2)OCO3)c2nc3ccccc3nc12	0	0	0	0
N#Cc1ccc2nc(-c3ccc(CN4CCC(n5c(=O)[nH]c6ccccc65)CC4)cc3)c(-c3ccccc3)nc2c1	-56.5	0	-	0
Fc1ccc2c(c1)nnn2C1CCN(Cc2nnnn2CCc2ccccc2)CC1	-75	0	0	0
O=[N+]([O-])c1ccccc1CN1CC=C(c2ccc(F)cc2)CC1	-68.2	0	0	0
O=C1C(c2ccccc2)=C(N2CC2)c2ccccc21	0	0	0	0
CCOP(=S)(OCC)SCSc1ccc(Cl)cc1	-	48	-	-
CC(=NCCN1CCCCC1)c1c(O)[nH]c(=O)[nH]c1=O	-53.1	0	0	0
CC(=O)O[C@H]1C(=O)[C@@]2(C)C([C@H](OC(=O)c3ccccc3)[C@]3(O)C[C@H](OC(=O)[C@H](O)[C@@H](NC(=O)Cc4ccccc4)c4ccccc4)C(C)=C1C3(C)C)[C@]1(OC(C)=O)CO[C@@H]1C[C@@H]2O (stereo not given in full)	-50.4	0	0	0
Fc1ccc(Cn2nnnc2CN2CCC(n3nnc4cc(C(F)(F)F)ccc43)CC2)cc1	0	0	0	0
SMILES	D3 antag	D3 ag	TRPML1 blocker	TRPML1 ag
COC(=O)C1=C(c2cc3ccccc3o2)C[C@@H]2CC[C@H]1N2C(=O)NCCNC(C)=O	0	41	0	0
C[C@H]1O[C@@H](O[C@H]2[C@@H](O)C[C@@H](O[C@H]3[C@@H](O)C[C@H](O[C@H]4CC[C@@]5(C)[C@H](CC[C@@H]6[C@@H]5CC[C@]5(C)[C@@H](C7=CC(=O)OC7)CC[C@]65O)C4)O[C@@H]3C)O[C@@H]2C)C[C@H](O)[C@@H]1O	-	-	-	0
COc1ccccc1N1CCN(Cc2cccc(Br)c2)CC1	-100	0	0	0
CC(=O)O[C@H]1C[C@H](O[C@H]2[C@@H](O)C[C@H](O[C@H]3[C@@H](O)C[C@H](OC4CC[C@@]5(C)[C@H](CC[C@@H]6[C@@H]5CC[C@]5(C)[C@@H](C7=CC(=O)OC7)CC[C@]65O)C4)O[C@@H]3C)O[C@@H]2C)O[C@H](C)[C@H]1O[C@@H]1O[C@H](CO)[C@@H](O)[C@H](O)[C@H]1O (stereo not given in full)	-	0	-	-
CCN(CC)c1ccc(CN2CC=C(c3ccc(F)cc3)CC2)cc1	-67.1	0	0	0
COc1ccccc1CCNC1CCC(C(C)(C)C)CC1 (stereo not given)	-74.2	0	0	0

High-throughput results from PubChem BioAssay.
